Shiga inhibitor: A qHTS for Small Molecule Inhibitors of Shiga Toxin; Vero cells, Shiga toxin protein synthesis inhibition reporter; inhibition, % at 38.7 µM; 290,000 compounds, 9.2% hits; AID 2315, 2010; in the data active = inhibition mostly above about 28%, no sharp cut-off; inactive = mostly below about 43%; note: 0% is about no effect
MARV entry inh: qHTS for inhibitors of binding or entry into cells for Marburg Virus. AID 540276, 2011. 300,000 compounds, 1.8% hits. Potency, µM (highest dose often 37.8 µM), for the others: at the highest dose activity change, negative = inhibition, hits mostly inhibitors. Marburg virus pseudotyped entry inhibition, cell reporter; calls by dose curve; tested in HEK293 cells; note: potency is the fitted concentration of half-maximal effect; % is set by controls: 0 for no effect and ±100 for the full control effect
HCV inh: qHTS Assay for Inhibitors of Hepatitis C Virus (HCV). Huh7.5.1 HCVcc-Cre infection, luciferase reporter, 44 h. Potency, µM (series often up to 41.8 µM), for inactives: top-dose activity change, negative = inhibition, usual class: inhibitors. 340,000 compounds, 3.4% hits; active = well fitted inhibition curve with a large enough effect; inconclusive = small, poorly fitted or top-dose-only effect, or another doubt; inactive = no such curve, though single readings can be large or run the other way; note: potency is the fitted concentration of half-maximal effect; % is set by controls: 0 for no effect and ±100 for the full control effect
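After 44 h co-culture of compound, cells and HCVcc-Cre (~0.5 moi), substrate is added for 15 min at room temperature and luciferase measured over 15 sec. Cells were seeded at 1,000/well and pre-cultured 4 h.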
LASV entry inh: qHTS for Inhibitors of binding or entry into cells for Lassa Virus | 300,000 compounds, 1.2% hits | Potency, µM (highest dose often 37.9 µM), for the others: at the highest dose activity change, negative = inhibition, usual class: inhibitors | Lassa virus pseudotype entry inhibition, cell reporter; calls by dose curve; tested in HEK293 cells; note: potency is the fitted concentration of half-maximal effect; % is set by controls: 0 for no effect and ±100 for the full control effect; nearly all actives have a fitted effect of over 50% in size
CHX counter: Cycloheximide Counterscreen for Small Molecule Inhibitors of Shiga Toxin; cell reporter, cycloheximide protein synthesis inhibition counterscreen; 300,000 compounds, 12% hits; max response, %; AID 2314, 2010; in the data active = max response mostly above about 13%, no sharp cut-off; inactive = mostly below about 14%; note: read at 38.3 µM for the half of the compounds with a filed dose; 0% is about no effect
FMDV inh: High Throughput Screening for Foot and Mouth Disease Virus Antivirals. Potency, µM (highest dose often 57.9 µM), for the others: top-dose activity change, negative = inhibition, most hits filed as inhibitors. 410,000 compounds, 1.2% hits. FMDV antiviral cell-based qHTS; calls by dose curve; tested in HEK293T cells; note: read-out not given here; potency is the fitted concentration of half-maximal effect; % is set by controls: 0 for no effect and ±100 for the full control effect; nearly all actives have a fitted effect of over 45% in size
* hit, by the source's call; u = inconclusive; x = no result given; [ ] = dose if it differs, or a comment. Rows were chosen to be rich in hits. Some 13% of all compounds tested hit in one or more screens of this group.

SMILES	Shiga inhibitor	MARV entry inh	HCV inh	LASV entry inh	CHX counter	FMDV inh
CC(Oc1ccc(Cl)cc1)C(=O)Nc1nccs1 (centres undefined)	56*	9%	-11%	10%	17*	10%
COC(=O)c1ccc(NC(=O)N(c2ccccc2)c2ccccc2)cc1	-6	x	9%	x	-4	-17%
O=C(O)c1ccc(N/N=C/c2ccncc2)cc1	35*	x	15%	x	25*	31%
COC(=O)N/N=C/c1cn(Cc2ccc(Cl)cc2Cl)c2ccccc12	-15	13µM*	u	u	-5	-11%
CCOc1ccccc1NC(=O)COC(=O)CNS(=O)(=O)c1ccc(C)cc1	-8	u	-1%	-6%	1	-14%
OC[C@@H]1CN(CCN2CCOCC2)C[C@H](n2cnc3c(NCc4ccco4)ncnc32)O1	x	x	x	x	x	1%
Cn1c(C(=O)Nc2ccc(Cl)cc2)cc2cc(Cl)ccc21	-5	x	10%	x	-4	1%
O=C(C1CCN(S(=O)(=O)c2cccs2)CC1)N1CCN(c2ccccc2O)CC1	x	x	-20%	x	x	-26%
COc1cccc2sc(NNC(=O)C3=COCCO3)nc12	87*	30%	u	u	40*	56%
CCOC(=O)c1sc(N(Cc2ccccc2)C(=O)COC(=O)c2cnccn2)nc1C	69	-12%[46.1 µM]	-5%	-13%	6	7%
CCCOc1cc(N(CC)CC)ccc1/C=C(/C#N)c1nc2ccc(C)cc2[nH]1	8	u	u	-27%	16	u
CC(C)(C)SCCNC(=O)c1ccc(NS(C)(=O)=O)cc1	36*	12%	17%	24%	16*	x
COC(=O)N1C(=O)[C@](c2ccccc2)(C2CCCC2)N1C(=O)OC	14	x	12%	x	19*	u
COc1ccc(NC(=O)CSc2nc3ccccc3n2CC(=O)N(C)c2ccc(F)cc2)cc1	x	x	x	-27%[46.1 µM]	x	12%
CC(C)CCNC(=O)CCn1c(=O)c2cccn2c2cccnc21	x	x	x	18%[46.1 µM]	x	-1%
COc1cc(/C=N/Nc2ccccn2)ccc1O	74*	u	-23%	u	49*	7%
Clc1cccc(-n2ncc3c(N4CCC(Cc5ccccc5)CC4)ncnc32)c1	x	x	x	u	x	-9%
CN(C)/C=C/C(=O)c1ccccc1	63*	x	15%	x	41*	11%
Cc1ccc(C(=O)Nc2ccc(S(=O)(=O)Nc3onc(C)c3C)cc2)cc1	x	x	x	-3%[46.1 µM]	x	18%
Cc1ccc(NC(=O)C2=C(O)c3sccc3N(C)S2(=O)=O)cc1	27	1%	6%	-3%	23*	24%
COc1ccc(NC(=O)C#Cc2ccccc2)cc1OC	39	u	u	-9%[46.1 µM]	13*	12%
CCCCC(=O)Nc1ccc(NC(=O)c2ccco2)cn1	67	u	22%	-9%	20*	69%
Cc1cnc(-n2ncc(C(=O)NCc3ccncc3)c2-c2cccs2)nc1-c1ccc(F)cc1	x	x	x	x	x	-4%
COc1cccc(/C=C2/CCC(CN(C)C)C2=O)c1 (centres undefined)	x	11µM*	u	13µM*	x	25µM*
N=C1C(c2nc(-c3cccc([N+](=O)[O-])c3)cs2)=C(O)CN1NC(=O)c1ccco1	-16	u	13%	u	1	-19%
SMILES	Shiga inhibitor	MARV entry inh	HCV inh	LASV entry inh	CHX counter	FMDV inh
Cc1ccc(OCC(=O)N2CCc3ccccc3C2)cc1C	x	x	x	x	x	40%
CCN(c1ccccc1)S(=O)(=O)c1ccc(Oc2ccc(C(C)=O)cc2OC)nc1	x	x	13µM*	x	x	-29%
COC(=O)c1sc2nc(C)c([N+](=O)[O-])c(C)c2c1N	24	-17%[46.1 µM]	3%	18%	8	3%
C/C(Cn1cnc([N+](=O)[O-])n1)=N\NC(=O)c1ccc(F)cc1	41*	-30%	-3%	-4%	25*	-5%
CC(=O)NCCn1c(SCC(=O)NCCC(C)C)nc2ccccc2c1=O	8	u	2%	-1%	-4	-14%
NC(=O)c1nsc(C(=O)N(Cc2ccc(F)cc2)C(C(=O)NCC2CCCO2)c2ccc(F)cc2)c1N (centres undefined)	-14	11µM*	-13%	-8%	-7	16%
c1ccc2c(Nc3ccc4c(c3)OCCO4)c3c(nc2c1)CCCC3	-3	u	u	7.9µM*	14	-19%
CC(=O)Oc1ccc(/C=N\NC(=O)c2cc3c(ccc4ccccc43)o2)cc1	-8	-2%[46.1 µM]	u	-23%[46.1 µM]	2	10%
CCc1ccccc1NS(=O)(=O)c1cc(Br)cc2c1N(C(=O)C1CC1)CC2	x	u	x	-4%[46.1 µM]	x	-22%
Cn1c(Cc2cccc3ccccc23)nnc1SCc1ccc([N+](=O)[O-])cc1	-3	u	-6%	u	-4	-21%
COc1ccc(Cn2nnnc2C(c2cc3cc(C)ccc3[nH]c2=O)N2CCOCC2)cc1 (centres undefined)	-3	8%	5%	3%	-2	-8%
COc1ccc(OC)c2sc(NC(=O)CCSc3ccccc3)nc12	-9	x	10µM*	x	3	-25%
CC(C)(C)c1nnc(N/N=C/c2cc(Br)ccc2O)n(N)c1=O	-9	u	u	u	-5	22µM*
CC(=O)c1ccc(NC(=O)CC(c2cccs2)N2Cc3ccccc3C2=O)cc1 (centres undefined)	x	x	x	24%[46.1 µM]	x	80%
CCN1C(=O)/C(=C/c2ccc(N(CC)CC)cc2OC)C(=O)NC1=S	12	x	-6%	x	-2	35µM*
COc1ccc(CNC(=O)C2CCC(=O)N(CC3CCCCC3)C2)cc1 (centres undefined)	-15	x	-9%	x	-5	7%
CCC/C(O)=C1\C(=O)CCCC1=NC(C)C(=O)O (centres undefined)	-11	11%	4%	-5%	-4	x
O=[N+]([O-])c1cccc2nc(-c3ccccc3)c(-c3ccccc3)nc12	12	-4%	-9%	-28%	-1	u
CC1(C)CC(=O)C2=C(C1)N(Cc1ccc(F)cc1)C(=O)C2(NC(=O)c1cccnc1)C(F)(F)F (centres undefined)	-9	3%	2%	-10%	-2	-8%
COc1ccc(C(=O)Nc2nc3ccccc3s2)cc1OC	16	u	-17%	u	1	33%
c1ccc(-c2nc(NCc3ccco3)c3ccccc3n2)nc1	-1	u	u	u	9	u
COC(=O)c1ccc(Cc2ccc(C(=O)OC)o2)o1	-6	19%	9%	-1%	-2	x
Oc1[nH]c(=S)sc1C=C1N=c2ccccc2=N1	38*	2%[14.2 µM]	3%	16%	25*	16%
COc1ccc(Nc2nc(Cl)nc(Nc3ccc(OC)cc3)n2)cc1	-3	-1%[46.1 µM]	u	-24%	6	-19%

Source: PubChem BioAssay
